From ChEMBL document CHEMBL4513141, “CO-ADD screening of NIH (USA) - Clinical Collection” (2021)
Potency and affinity values are given separately.

Experiments:
Staphylococcus aureus = settings: Concentration 20 uM; ASSAY_TEST Inhibition of Bacterial Growth; detection method Absorption (OD600); MEDIA CAMHB; plate type 384well; NBS; CORNING #3640; time 18 hr
Escherichia coli = settings: Concentration 20 uM; ASSAY_TEST Inhibition of Bacterial Growth; detection method Absorption (OD600); MEDIA CAMHB; plate type 384well; NBS; CORNING #3640; time 18 hr

Compound | Inhibition (Staphylococcus aureus) [%] | Inhibition (Escherichia coli) [%]
Cl.O=C1c2cccc3c2[C@H](CCC3)CN1[C@@H]1CN2CCC1CC2 [PALONOSETRON HYDROCHLORIDE] | 8.38 | 4.34
CN1[C@@H]2CC[C@H]1C[C@@H](OC(=O)c1c[nH]c3ccccc13)C2.Cl | 18.1 | -3.68
Cl.Oc1ccc2c3c1OC1C(O)CC[C@@]4(O)[C@@H](C2)N(CC2CCC2)CC[C@]314 (some centres not stated) | 18.7 | -2.31
CN1C(=O)CN=C(c2ccccc2)c2cc(Cl)ccc21 [DIAZEPAM] | 9.71 | 3.05
Cl.O=C1CC2(CCCC2)CC(=O)N1CCCCN1CCN(c2ncccn2)CC1 [BUSPIRONE HYDROCHLORIDE] | 17.44 | 4.5
CCCC(C)(COC(N)=O)COC(=O)NC(C)C (configuration not stated) [CARISOPRODOL] | -20.34 | 4.18
CCOC(=O)c1ncn2c1CN(C)C(=O)c1cc(F)ccc1-2 [FLUMAZENIL] | -0.36 | -2.76
COC(=O)N1CCN(C(=O)Cc2ccc(Cl)c(Cl)c2)C(CN2CCCC2)C1.O=C(O)/C=C/C(=O)O (configuration not stated) | 12.27 | 2.23
CCCCCNC(=N)N/N=C/c1c[nH]c2ccc(OC)cc12.O=C(O)/C=C\C(=O)O [TEGASEROD MALEATE] | 22.85 | -0.84
Fc1ccc([C@@H]2CCNC[C@H]2COc2ccc3c(c2)OCO3)cc1.O=C(O)/C=C\C(=O)O | 0.49 | 6.75
CNC(=O)Oc1ccc2c(c1)[C@]1(C)CCN(C)C1N2C.CNC(=O)Oc1ccc2c(c1)[C@]1(C)CCN(C)C1N2C.O=S(=O)(O)O (some centres not stated) | 12.91 | -3.79
C=C(C)[C@@H]1[C@H]2OC(=O)[C@@H]1[C@]1(O)C[C@H]3O[C@]34C(=O)O[C@H]2[C@]14C.CC(C)(O)[C@@H]1[C@H]2OC(=O)[C@@H]1[C@]1(O)C[C@H]3O[C@]34C(=O)O[C@H]2[C@]14C | 10.5 | 5.19
COc1ccc(C(CN(C)C)C2(O)CCCCC2)cc1.Cl (configuration not stated) [VENLAFAXINE HYDROCHLORIDE] | 5.17 | 7.16
C#C[C@]1(OC(C)=O)CC[C@H]2[C@@H]3CCC4=CC(=O)CC[C@@H]4[C@H]3CC[C@@]21C [NORETHINDRONE ACETATE] | 11.13 | -1.23
c1ccc(Cn2ccnc2)cc1 | 13.36 | -1.92
CC(C)c1cccc(C(C)C)c1O [PROPOFOL] | -2.39 | -13.59
